# Sampled rows, rich in hits. Any-hit rate of the full collection: about 11%.
# JMJD2A Tudor inh = qHTS Assay for Inhibitors of JMJD2A-Tudor Domain | Lysine-specific demethylase 4A (Homo sapiens), O75164 | AlphaScreen JMJD2A-Tudor / H3K4me3 peptide binding | Potency, µM (doses to about 114 µM), most hits filed as inhibitors | actives 4.4% (n = 390,000) | AID 504339, 2011; note: nearly all actives have a fitted effect of over 50% in size
# HP1b binding inh = HTS for Inhibitors of HP1-beta Chromodomain Interactions with Methylated Histone Tails. Chromobox protein homolog 1 (Homo sapiens), P83916. AlphaScreen HP1-beta / biotin-H3K9me3 peptide binding. Potency, µM (series often up to 114 µM), usual class: inhibitors. actives 0.56% (n = 390,000). AID 540317, 2011; note: nearly all actives have a fitted effect of over 70% in size
#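 AlphaScreen: HP1-beta (50 nM) preformed 30 min with biotin-H3(1-18)K9me3 peptide (50 nM) in PBS pH 7.4, 0.01% Tween-20. Compound added for 30 min at RT, then streptavidin donor/nickel chelate acceptor beads (10 ug/mL) for 30 min.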
# PLK1 PBD inh = qHTS for Inhibitors of PLK1-PDB (polo-like kinase 1 - polo-box domain): Primary Screen; AID 720504, 2013; actives 2.8% (n = 360,000); Plk1 PBD binding of FITC phosphopeptide, fluorescence polarization; Potency, µM, hits mostly inhibitors; note: series mostly up to about 57 µM; nearly all actives have a fitted effect of over 65% in size
# BAZ2B block = qHTS Assay for Inhibitors of BAZ2B; Bromodomain adjacent to zinc finger domain protein 2B (Homo sapiens), Q9UIF8; AlphaScreen BAZ2B-H3K14Ac peptide displacement; Potency, µM (top dose mostly 114 µM), usual class: inhibitors; actives 4.4% (n = 360,000); note: nearly all actives have a fitted effect of over 60% in size
#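 Inhibition is scored as reduced AlphaScreen emission. The BAZ2B/b-H3(5-23)K14Ac complex (50 nM each) in PBS pH 7.4, 0.01% Tween-20 meets compound (up to 110 uM) for 30 min at RT before bead addition.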
# VDR inhibitor = Inhibitors of the vitamin D receptor (VDR): qHTS; VDR-SRC2-3 peptide fluorescence polarization, 2 h; actives 0.93% (n = 400,000); AID 504847, 2011; Potency, µM, usual class: inhibitors; Vitamin D3 receptor (Homo sapiens), P11473
#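 Measured by FP: displacement of SRC2-3 coactivator peptide from VDR by library compounds, following a two-hour ambient incubation.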
# G9a block = qHTS Assay for Inhibitors of Histone Lysine Methyltransferase G9a | Histone-lysine N-methyltransferase EHMT2 (Homo sapiens), Q96KQ7 | G9a H3K9 monomethylation, AlphaScreen, 2 h | Potency, µM (doses to about 102 µM), hits mostly inhibitors | actives 8.8% (n = 350,000) | AID 504332, 2011; note: nearly all actives have a fitted effect of over 75% in size
#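 Quantitative HTS format: methyltransferase activity on a biotin-tagged H3K9 peptide is measured by AlphaScreen, using a rabbit anti-monomethyl-H3K9 antibody with streptavidin donor and anti-IgG acceptor beads. Final levels are 20 nM enzyme, 500 nM peptide, 20 uM SAM; 2 h RT.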
# Numbers stand for hits; 0 = inactive; ? = inconclusive; - = no result given; [ ] = remark or other dose. Calls come from the whole dose curve; as a rule, active = well fitted curve in the direction sought with a large enough effect; inconclusive = small, poorly fitted or top-dose-only effect, or another doubt; inactive = no such curve, though single readings can be large; an effect the other way counts as inactive or inconclusive.
SMILES,JMJD2A Tudor inh,HP1b binding inh,PLK1 PBD inh,BAZ2B block,VDR inhibitor,G9a block
COCC(=O)NNS(=O)(=O)c1ccccc1[N+](=O)[O-],0,0,0,0,0,18µM
C=CCN=C1NN=C(c2cc(C)n(CC=C)c2C)CS1,?,0,0,?,0,?
O=C1CC(SCc2nc3ccccc3[nH]2)C(=O)N1c1cccc(Cl)c1 (stereo unspecified),0,0,0,0,0,18µM
CCN(CC)C(=O)c1[nH]cnc1C(=O)N[C@@H](C)c1ccccc1,0,0,0,?,0,0[0.501 µM]
CCCCn1nnnc1C(c1ccccc1)N1CCN(CCN2CCOCC2)CC1 (stereo unspecified),-,-,0,-,-,-
CCCC(=O)NC(c1ccc(OC)cc1)c1ccc2cccnc2c1O (stereo unspecified),79µM,0,0,20µM,0,-
COc1ccc(N2CCN(C(=O)C3CCN(S(=O)(=O)c4ccc(F)cc4)CC3)CC2)cc1,0,0,0,?,0,?
O=C(CN1CCN(C(=O)C2CCCO2)CC1)Nc1ccc(Cl)c(Cl)c1 (stereo unspecified),0,0,0,0,0,79µM
CCNc1ncc2ncc(=O)n(CCOC)c2n1,-,-,-,-,0,0[0.501 µM]
Oc1c(N=NC(=S)Nc2ccccc2F)c2ccccc2n1Cc1ccc(Cl)cc1,?,0,0,?,0,10µM
C/C(=N/NS(=O)(=O)c1ccccc1)c1c[nH]c2ccccc12,0,0,0,0,0,22.4µM
CSc1ncccc1C(=O)OCC(=O)Nc1ccc2c(c1)CCC2,0,0,0,0,0,0
COc1ccc(OC)c(Nc2c3ccccc3nc3ccccc23)c1,22µM,?,0,50µM,0,0[2.33 µM]
Cc1cccc(NC2SC(=O)N(c3ccccc3)C2=O)c1 (stereo unspecified),0,0,0,0,0,0[12.7 µM]
COc1ccc(CN(C)Cc2c(O)ccc3cc(Br)ccc23)cc1OC,0,0,?,?,0,25µM
Cc1cc(=O)oc2cc(NC(=O)C(CCCCN)NC(=O)C(CC3CCCCC3)NC(=O)OCC3c4ccccc4-c4ccccc43)ccc12 (stereo unspecified),-,-,-,-,0,-
COc1ccc(CN2C[C@@H](CO)O[C@@H](n3cnc4c(N5CCN(CCO)CC5)ncnc43)C2)cc1,-,-,0,-,-,-
CCOc1c(C=C(C#N)C#N)c2ccccc2n1CC,?,0,0,0,?,10µM
CN(C)CCCNC(=O)C(=O)NCC(c1ccc2c(c1)OCO2)N1CCOCC1 (stereo unspecified),0,0,-,0,0,0
CCOC(=O)CCNC(=O)N1CCCC(N2CCN(c3ccc(OC)cc3)CC2)C1 (stereo unspecified),0,0,0,0,0,-
O=C(O)CCn1cc(/C=C2/NC(=S)N(c3ccccc3)C2=O)c(-c2ccccc2)n1,?,0,0,0,0,22.4µM
CCCCS(=O)(=O)/C=C\C1C2C=CC(C2)C1S(=O)(=O)CCCC (stereo unspecified),0,0,0,0,0,0
Cc1cccc(N2N=C(C(=O)O)CCC2=O)c1,0,0,0,0,0,0
COc1ccc(-c2csc(/C(C#N)=C\c3ccc(OC)c([N+](=O)[O-])c3)n2)cc1,0,0,0,0,0,0
Cc1ccc(NC(=O)CN(C)CC(=O)Nc2ccccc2Oc2ccccc2)cc1,3.5µM,18µM,0,25µM,0,35µM
SMILES,JMJD2A Tudor inh,HP1b binding inh,PLK1 PBD inh,BAZ2B block,VDR inhibitor,G9a block
COc1cc2c(cc1OC)CN(C(C)C(=O)N1CCc3ccccc31)CC2 (stereo unspecified),0,0,0,56µM,0,?
Cc1ccc(S(=O)(=O)CCC(=O)Nc2nnc(-c3cccs3)o2)cc1,11.2µM,0,0,?,0,0
Cc1ccc(C)c(OCCC(=O)OCC(=O)Nc2cccc(S(=O)(=O)N3CCCC3)c2)c1,0,0,0,0,0,0[2.33 µM]
CCC(Sc1nc(N)cc(=O)[nH]1)C(=O)Nc1cc(C)on1 (stereo unspecified),0,0,0,0,0,0
C/C=C/C(=O)[C@@H](C)[C@@H](/C=C/C[Si](C)(C)C)c1ccccc1,0,0,-,-,0,-
CCC(=O)Nc1ccc(C(=O)NNC(=O)c2cccs2)cc1,0,0,0,0,0,0.2µM
Cc1ccn2c(=O)c(NC(=O)c3cccc([N+](=O)[O-])c3C)c(C)nc2c1,0,0,-,0,0,0
CCOc1ccccc1-c1ccc(C(=O)NCc2ccccc2)o1,?,0,0,?,0,50.1µM
CCCNS(=O)(=O)c1ccc2nc(NC(=O)c3ccc(F)cc3)sc2c1,50µM,?,-,0,?,1.4µM
COc1ccc(Nc2nc(Nc3ccc(OC)cc3OC)nc(N3CCOCC3)n2)c(OC)c1,?,0,-,7.9µM,0,?
O=C(CCN1C(=O)/C(=C\c2ccccc2)SC1=S)N1CCCCC1,0,0,0,0,0,0
O=C(Nc1cccc(Cl)c1)c1ccc2sc([C@H]3C[C@H](O)[C@@H](CO)O3)nc2c1,-,-,0,-,-,-
Cc1cc(C)cc(NC(=O)c2ccc(S(=O)(=O)C(F)F)cc2)c1,0,0,0,0,0,50.1µM
Cc1ccccc1-c1nc(CS(=O)CC(=O)NC(C)CCc2ccccc2)c(C)o1 (stereo unspecified),0,0,?,?,0,71µM
Cc1cc(C(=O)CNCc2ccco2)c(C)n1-c1ccc(F)cc1,3.16µM,?,0,56.2µM,0,22.4µM
CCc1noc(C)c1C(=O)Nc1sc(C(=O)N(C)C)c(C)c1C#N,0,0,?,-,0,-
C[C@H](O)[C@@H]1CN2CCc3c([nH]c4ccccc34)[C@@H]2C[C@@H]1N(C)C(=O)OCc1ccccc1,-,-,0,-,-,-
COc1ccccc1Nc1nc(N)nc(CN2CCCCC2)n1,0,0,0,0,0,?
COc1ccc(N2C(=O)CSC23C(=O)N(CC(=O)NCc2ccccc2)c2ccccc23)cc1 (stereo unspecified),0,0,-,0,0,0
CN(C)CCNC(=O)c1ccc(Cn2c(=O)c3cccn3c3cccnc32)cc1,0,0,-,0,0,0
CC1(C(=O)O)CCCN1C(=O)c1ccco1 (stereo unspecified),-,-,0,-,-,-
O=c1cc(Cl)c(-c2ccccc2)nn1Cc1ccc(Cl)cc1,0,0,0,0,0,0[2.33 µM]
Cc1cccc(OCc2n[nH]c(=S)n2Cc2ccccc2)c1,?,0,?,0,0,17.8µM
O=C(NNS(=O)(=O)c1ccccc1[N+](=O)[O-])c1cccc([N+](=O)[O-])c1,10µM,0,17µM,0,0,0
CCN(CCCNC(=O)c1nn(-c2ccc(OC)cc2)c(=O)c2c1c1ccccc1n2C)c1ccccc1,0,0,-,-,0,0
COc1ccc(C2=CC(c3cccc(C)c3)n3nnnc3N2)cc1 (stereo unspecified),0,0,-,0,0,?

# Assay outcomes (PubChem)
